Screening results: PubChem BioAssay, The Scripps Research Institute Molecular Screening Center
A selection: hits, their analogues and other compounds. The true share with any hit is near 1.1%.
SRC2 inh: inhibition of GAL4-SRC2 driven luciferase reporter, primary screen, SRC2 inhibitor project, cell-based, luminescence; Nuclear receptor coactivator 2 (Homo sapiens), Q15596; 370,000 tested, 0.17% active; inhibition, % at 9 µM; HEK293 GAL4-SRC2 luciferase reporter;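 active = inhibition above the mean inhibition of all tested compounds plus 3 SD, set per campaign, cut at about 52% in these data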
SRC1 inh: SRC1 coactivator transcriptional activity inhibitors, primary screen, cell-based, luminescence; HEK293 GAL4-SRC1 luciferase reporter; 360,000 tested, 0.12% active; Nuclear receptor coactivator 1 (Homo sapiens), Q15788; AID 588354, 2011; inhibition, % at 3.6 µM;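 active = inhibition above the campaign mean plus 3 SD, with each screening campaign given its own cutoff, cut at about 60% in these data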
SRC3 inh: SRC3 coactivator transcriptional activity inhibitors, primary screen, cell-based, luminescence | Nuclear receptor coactivator 3 (Homo sapiens), Q9Y6Q9 | HEK293 GAL4-SRC3 luciferase reporter | inhibition, % at 3.6 µM | 360,000 tested, 0.17% active;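 active = inhibition above a per-campaign cutoff, the mean of all compounds plus 3 SD, cut at about 60% in these data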;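 note: higher means less SRC3-driven luciferase light from the GAL4 reporter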
GalR3 antag: GalR3 antagonists in HEK293 cells, primary screen, cell-based, fluorescence readout; Galanin receptor type 3 (Homo sapiens), O60755; AID 651719, 2012; inhibition, % at 3 µM; 360,000 tested, 0.44% active; HEK293 GalR3-CNG cAMP membrane potential fluorescence; galR3 body fused to GalR1 C-terminus;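 active = inhibition above the screen-wide average plus 3 SD, cut at about 13% in these data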;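 note: forskolin and galanin both at EC90 stimulate the cells; cAMP rise reported by CNG channel membrane potential dye signal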
NR5A2 inv ag: LRH-1 (NR5A2) inverse agonists, primary screen, cell-based, luminescence, HEK293T, StAR-luciferase reporter. LRH-1 transfected, 24 h. inhibition, % at 3.6 µM. 360,000 tested, 0.13% active;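 active = inhibition above the mean inhibition of all tested compounds plus 3 SD, cut at about 73% in these data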
NR2F2 inh: NR2F2 transcriptional activity inhibitors, primary screen, cell-based, luciferase reporter, HEK293T, luminescence; COUP transcription factor 2 (Homo sapiens), P24468; HEK293T NGFI-A luciferase reporter; inhibition, % at 8.6 µM; 370,000 tested, 0.7% active;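 active = inhibition above a per-plate cutoff, mean inhibition of test wells between control levels plus 3 SD, cut at about 38% in these data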;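 note: cells cotransfected with COUP-TFII expression vector driving the NGFI-A reporter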
Target sequence (P24468 whole entry, looked up): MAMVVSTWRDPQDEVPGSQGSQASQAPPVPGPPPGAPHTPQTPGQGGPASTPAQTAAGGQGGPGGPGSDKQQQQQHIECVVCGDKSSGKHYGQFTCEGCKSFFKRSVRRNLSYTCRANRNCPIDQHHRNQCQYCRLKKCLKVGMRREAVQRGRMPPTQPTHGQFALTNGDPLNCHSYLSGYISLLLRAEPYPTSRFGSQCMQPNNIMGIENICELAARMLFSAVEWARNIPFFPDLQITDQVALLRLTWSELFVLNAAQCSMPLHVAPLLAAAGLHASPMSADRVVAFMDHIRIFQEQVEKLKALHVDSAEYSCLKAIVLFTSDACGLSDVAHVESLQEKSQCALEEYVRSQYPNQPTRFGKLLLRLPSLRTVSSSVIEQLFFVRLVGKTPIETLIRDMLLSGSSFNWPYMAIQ
GalR3 antag conf: GalR3 antagonist hit confirmation, cell-based, fluorescence, triplicate. 1,600 tested, 59% active. inhibition, % at 3 µM. shares compounds with GalR3 antag. AID 652245, 2013. HEK293 GalR3 CNG cAMP biosensor, membrane potential fluorescence; galR3 fused to GalR1 carboxy tail; challenged with forskolin and galanin at EC90;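 active = inhibition above the primary screen's cutoff, the mean inhibition of all screened compounds plus 3 SD, cut at about 13% in these data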
HEK-CNG parental: nonspecific cAMP agonists in parental HEK-CNG cells, counter-screen for GalR3 antagonist project, cell-based, fluorescence, high throughput. shares compounds with GalR3 antag. HEK293-CNG parental cells, cAMP membrane potential fluorescence; normalised: DMSO wells 0%, forskolin wells 100%. activation, % at 3 µM. 1,600 tested, 10% active. AID 652268, 2013; in the data active = activation above about 1.3%
Hits are given with their value; – = inactive; · = no result shown.

SMILES	SRC2 inh	SRC1 inh	SRC3 inh	GalR3 antag	NR5A2 inv ag	NR2F2 inh	GalR3 antag conf	HEK-CNG parental
COc1cc2ccccc2cc1C(=O)O	–	–	–	–	–	–	·	·
Cn1c(N)c(C(=O)COC(=O)/C=C/c2ccc(S(=O)(=O)N3CCOCC3)cc2)c(=O)n(C)c1=O	–	–	–	–	–	–	·	·
COC(=O)c1c(-c2ccc(OC)cc2)sc2cc3c(cc12)OCO3	–	–	–	12.9	–	–	18.0	–
COc1ccc(/C=N/NC(=O)C(Cc2c[nH]c3ccccc23)NC(=O)OCC(C)C)cc1[N+](=O)[O-] (stereo not drawn)	–	–	–	15	–	–	26	–
c1ccc(Nc2ccccc2Nc2ccccn2)nc1	–	–	–	–	–	–	·	·
O=C(COC(=O)c1n[nH]c2ccccc12)NCCc1ccc(Cl)cc1	–	–	–	35.9	–	–	56.3	–
CCOC(=O)Cn1nc(C)c(NC(=O)COc2cccc(Cl)c2)c1C	–	–	–	21.3	–	–	–	–
COc1ccc(C(=O)C2CCCN(C(=O)c3ccoc3C)C2)cc1F (stereo not drawn)	–	–	–	13	–	–	–	–
COc1ccccc1CNC(=O)[C@H](CCSC)NC(=O)[C@@H]1Cc2ccccc2CN1	–	–	–	22	–	–	–	–
CCOC(=O)Cn1c2c(c(=N)c3ccccc31)CCC2	–	–	–	–	–	–	·	·
Cn1c2ccccc2c(=O)c2ccc(C#CC3(N)CCCCC3)cc21	–	–	–	–	–	–	·	·
COCCCN(CC(=O)Nc1ccc(N2CCOCC2)cc1)S(=O)(=O)c1ccc(C)cc1	–	–	–	–	–	–	·	·
CCN(CC)CC(=O)Nc1ccc(C)cc1C(=O)c1ccccc1	–	–	–	–	–	–	·	·
Cc1c(C(=O)N2CCc3ccccc32)cnn1C	–	–	–	·	–	–	–	–
Cc1cc(Cl)c(S(=O)(=O)N2CCN(c3ccc(F)cc3)CC2)cc1OCC(=O)NC1CCCCC1	–	–	–	97	–	–	110	–
O=[N+]([O-])c1ccccc1C1Nc2cccc3cccc(c23)N1	–	–	–	–	–	–	·	·
COc1ccc(OCc2n(CC(=O)OC3CC(C)CCC3C(C)C)c3ccccc3[n+]2C)cc1 (stereo not drawn)	–	–	–	–	–	–	·	·
O=C(Nc1nc(-c2ccc3c(c2)OCCO3)cs1)c1ccc(S(=O)(=O)N2CCCCC2)cc1	–	–	–	20	–	–	15	–
Cc1ccc(CNC(=O)C(=O)NCC2OCCN2S(=O)(=O)c2ccc(C)cc2)cc1 (stereo not drawn)	–	–	–	–	–	–	·	·
Fc1ccc(CCn2c(Cn3c(-c4cnccn4)nc4ccccc43)nc3ccccc32)cc1	–	·	·	–	–	–	·	·
CS(=O)(=O)N(CC(=O)NCc1ccncc1)c1ccc(Cl)c(Cl)c1	–	–	–	–	–	–	·	·
Cc1ccc(Nc2c(-c3ccc(N4CCOCC4)cc3)nc3cnccn23)cc1	–	–	–	16	–	–	–	–
O=C(CCN1C(=O)/C(=C/c2ccccc2F)SC1=S)NCCCN1CCOCC1	–	–	–	–	–	–	·	·
CCOc1ccc(-c2nc(-c3ccncc3)no2)cc1OCC	–	–	–	–	–	–	·	·
COc1ccccc1-n1c(-c2cc(-c3ccc(F)cc3)n[nH]2)n[nH]c1=S	–	–	–	14	–	–	13	–
SMILES	SRC2 inh	SRC1 inh	SRC3 inh	GalR3 antag	NR5A2 inv ag	NR2F2 inh	GalR3 antag conf	HEK-CNG parental
CCc1cc2c(SCC(=O)NCC3CCCO3)ncnc2s1 (stereo not drawn)	–	–	–	–	–	–	·	·
O=C(Nc1ccc(Br)c2ccccc12)c1ccc2ccccc2c1O	–	–	–	78	–	–	90	–
COc1cc(C=CC(=O)c2ccccc2)cc(OC)c1OC	–	–	–	–	–	–	·	·
O=[N+]([O-])c1cccc(S(=O)(=O)NCCc2cn3ccccc3n2)c1	–	–	–	–	–	–	·	·
CCOC(=O)c1ccc(NC(=O)C2CCN(S(=O)(=O)c3ccccc3)CC2)cc1	–	–	–	·	–	–	·	·
COCC(C)n1c(SCC(=O)N2CCOCC2)nc2ccccc2c1=O (stereo not drawn)	–	–	–	–	–	–	·	·
O=C1NCC(COc2cccc3ccccc23)O1 (stereo not drawn)	–	–	–	19	–	–	–	–
CCc1ccc(/C=C2/SC(=S)N(CCC(=O)NCCCN3CCOCC3)C2=O)cc1	–	–	–	–	–	–	·	·
CC1CC(=O)NN=C1c1ccc(N(C)C)c([N+](=O)[O-])c1 (stereo not drawn)	–	–	–	60.0	–	–	69.3	–
O=C(O)c1ccccc1NS(=O)(=O)c1cccc(-n2sc3ccccc3c2=O)c1	–	–	–	33	–	–	23	–
CCN(CC)c1ccc(C2=NNC(=O)CC2C)cc1[N+](=O)[O-] (stereo not drawn)	–	–	–	52.0	–	–	64.7	–
O=C(Nc1cccc(S(=O)(=O)N2CCCCC2)c1)C1CCN(C(=O)c2ccc(Cl)cc2)CC1	–	–	–	–	–	–	·	·
CN(CC(=O)Nc1cccc(S(=O)(=O)NC2=NCCCCC2)c1)Cc1ccc(C(C)(C)C)cc1	–	–	–	–	–	–	·	·
COc1ccccc1NC(=O)NCCc1ccccc1	–	–	–	–	–	–	·	·
CC(C)CNS(=O)(=O)c1ccc(CCC(=O)N2CCN(Cc3ccccc3)CC2)cc1	–	–	–	–	–	–	·	·
CC(C)C(=O)NCCc1nc(-c2ccccc2)no1	–	–	–	·	–	–	–	–
Cc1ccc(C)c(N2N=C(C(=O)Nc3cccc(S(=O)(=O)N4CCCCC4)c3)CCC2=O)c1	–	–	–	–	–	–	·	·
CCN(CC)S(=O)(=O)c1ccc(/C=C/C(=O)Nc2ccc(N3CCOCC3)cc2)cc1	–	–	–	–	–	–	·	·
CC12CCC(C/C1=N\N=C1\NC(=O)/C(=C\c3ccc(Cl)cc3)S1)C2(C)C (stereo not drawn)	–	–	–	17	–	–	–	34
